Assay outcomes: PubChem, National Center for Advancing Translational Sciences (NCATS)
A selection: hits, their analogues and other compounds. The true share with any hit is near 21%.
Shiga inhibitor: blocks Shiga toxin action in Vero cells; Vero cells, Shiga toxin protein synthesis inhibition reporter; inhibition, % at 38.7 µM; actives 9.2% (n = 290,000); in the data active means inhibition mostly above about 28%, no sharp cut-off; inactive means mostly below about 43%
Cycloheximide cs: affects cycloheximide protein synthesis inhibition readout, counter-screen | cell reporter, cycloheximide protein synthesis inhibition counterscreen | max response, % | actives 12% (n = 300,000); in the data active means max response mostly above about 13%, no sharp cut-off; inactive means mostly below about 14%; further: read at 38.3 µM for the half of the compounds with a filed dose
Pf growth 48h: P. falciparum growth inhibition at 48 hours (one generation); P. falciparum luciferase growth in erythrocytes, 48 h; Potency, µM (titrated, usually from 28.7 µM), usual class: inhibitors; actives 5.9% (n = 310,000)
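Compounds are pin-transferred into medium, infected erythrocytes (2% hematocrit, 0.1% parasitemia final) are added, and plates sit one parasite generation at 37 C in 5% CO2. Detection reagent is then added and luminescence measured.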
HCMV inh: human cytomegalovirus inhibition; HFF cells, HCMV-luciferase reporter, 72 h; active compounds read low; activity change, negative = inhibition, % at 57.5 µM; actives 4.5% (n = 410,000); in the data active means activity change below about -60%; inconclusive means no clear call, values can overlap the other calls; inactive means above about -39%
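Two-dose cell screen: HFF monolayers treated with compounds and infected with luciferase-expressing HCMV at 1 PFU/cell, 72 h at 37C, then lysed for luciferase measurement.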
HCV inhibitor: inhibitors of hepatitis C virus infection; actives 3.4% (n = 340,000); Huh7.5.1 HCVcc-Cre infection, luciferase reporter, 44 h; Potency, µM (top dose mostly 41.8 µM), usual class: inhibitors
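After 44 h co-culture of compound, cells and HCVcc-Cre (~0.5 moi), substrate is added for 15 min at room temperature and luciferase measured over 15 sec. Cells were seeded at 1,000/well and pre-cultured 4 h.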
Pf growth 96h: P. falciparum growth inhibition at 96 hour, primary screen for plastid delayed-death inhibitors; P. falciparum luciferase reporter growth, 96 h; Potency, µM (series often up to 28.7 µM), usual class: inhibitors; actives 6.9% (n = 320,000)
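Cell-based qHTS: luciferase-tagged P. falciparum in erythrocytes (2% hematocrit, 0.05% parasitemia final) incubated with compounds for 96 hours, 37 C, 5% CO2; luciferase detection reagent then added and luminescence measured.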
A number is an active result; 0 = inactive; ? = inconclusive; - = no result given; [ ] = another dose, or the depositor's remark. Unless noted, the call rests on the fitted dose curve; in most records, active means well fitted inhibition curve with a large enough effect; inconclusive means small, poorly fitted or top-dose-only effect, or another doubt; inactive means no such curve, though single readings can be large or run the other way.

SMILES	Shiga inhibitor	Cycloheximide cs	Pf growth 48h	HCMV inh	HCV inhibitor	Pf growth 96h
CCN(CC(=O)Nc1ccccc1OC)CC(=O)Nc1ccccc1C(F)(F)F	0	0	?	0	0	0
CN(C)CCNC(=S)Nc1ccccc1C(C)(C)C	0	0	0	0	0	0[5.75 µM]
Cc1ccc2c(c1)-c1nc(-c3ccc4c(c3)NC(=O)CO4)cc(-c3ccccc3)c1CO2	-	-	-	0	-	-
CCOc1ccc(N(C)C(CNS(=O)(=O)c2ccccc2)c2ccccc2)cc1 (centres undefined)	-	-	-	0	-	-
Cc1ccc(OCc2nc(-c3cccnc3)no2)cc1C	72.6	25.0	0	0	0	0.415µM
Cc1nn2c(CN(C(=O)CN3CCOCC3)c3ccccc3)nnc2c2ccccc12	0	0	0	0	0	0
O=C(O)CSc1nnc(CNc2cccc(C(F)(F)F)c2)n1Cc1ccco1	0	0	0	0	0	6.6µM
C=CCN1C(=O)C(Cc2ccc(OC)cc2)S/C1=N/N=C/c1ccco1 (centres undefined)	0	0	9.3µM	0	0	?
O=C(NC1CCS(=O)(=O)C1)/C(=C\c1ccco1)NC(=O)c1ccccc1 (centres undefined)	0	0	0	0	0	0
Cc1c(CC(=O)O)c(=O)oc2c(C)c(OCc3ccc(F)cc3F)ccc12	0	0	0[0.00184 µM]	?	0	0
c1coc(-c2nnc3sc(-c4cccs4)nn23)c1	0	14	0	0	0	-
Cc1cccc(CNC(=O)CCCn2c(=O)c3cccn3c3ccc(F)cc32)c1	-	-	-	0	-	-
O=C1c2cccc(O)c2C(=O)c2c(O)cccc21	0	0	0	-	0[8.37 µM]	0
O=C1Nc2cc(C(=O)NCCCN3CCCC3)ccc2S/C1=C\c1ccccc1	0	0	9.28µM	?	11.2µM	0
N#CCCn1c(-c2nonc2NC(=O)c2ccccc2Cl)nc2ccccc21	0	0	?	0	0	0
Cc1nc(NC(=O)c2ccco2)sc1-c1csc(Nc2ccc(Cl)cc2)n1	0	0	9.3µM	?	2.5µM	9.3µM
COc1ccc(N=C2CCS(=O)(=O)c3sccc32)cc1	0	41	0	0	0	0
Cc1ccccc1CNC(=O)C1CCC(=O)N(Cc2cccc(F)c2)C1 (centres undefined)	0	0	0	0	0	?
COc1ccc(OC)c(NC(=O)/C=C/c2ccccc2[N+](=O)[O-])c1	0	0	0	0	0	0
OC1(c2ccc(F)cc2)CCN(Cc2cccnc2)CC1	-	0	0	0	0	?
CCC(CC)NC(=O)CON=C1c2ccccc2-c2ccccc21	0	0	13.1µM	?	0	13.1µM
CCN1C(=O)CC(c2ccccc2)N(C2CCCC2)c2nc(Nc3ccc(C(=O)NC4CCN(C)CC4)cc3OC)ncc21 (centres undefined)	-	-	-	-	8.9µM	-
O=C(CN1CCOCC1)c1cccc2ccccc12	0	0	0	0	0	0
CC(NS(=O)(=O)c1ccccc1)C1COc2ccccc2O1 (centres undefined)	0	31	-	0	0	0
CC(=NC1CCCC1)c1c(C)[nH]n(-c2nc3ccccc3s2)c1=O	75	40	0	0	0	0
O=C(NCc1n[nH]c(=S)n1-c1cccc(C(F)(F)F)c1)c1ccc(S(=O)(=O)N2CCCCC2)cc1	0	0	0	0	0	0
C=CCN(C(=O)Cc1cccs1)c1nc(-c2ccc(S(C)(=O)=O)cc2)cs1	73	21	0	0	?	0
O=C(CSc1nncs1)NC(=O)Nc1ccc2c(c1)OCCO2	59	45	0	0	0	0
CCOCC(=O)Nc1nc2ccccc2s1	125	48	0	0	0	15µM
CCCCNC(=S)N/N=C/c1ccc(C)s1	61	50	-	0	0	1.7µM
